In ChEMBL document CHEMBL2218924, “A broad activity screen in support of a chemogenomic map for kinase signalling research and drug discovery” (Biochem J, 2013):

Each compound was assayed against Tyrosine-protein kinase HCK (Homo sapiens) (UniProt P08631). Details: at 10 µM.
Sequence of Tyrosine-protein kinase HCK (Homo sapiens) (P08631 2-526 limits assumed): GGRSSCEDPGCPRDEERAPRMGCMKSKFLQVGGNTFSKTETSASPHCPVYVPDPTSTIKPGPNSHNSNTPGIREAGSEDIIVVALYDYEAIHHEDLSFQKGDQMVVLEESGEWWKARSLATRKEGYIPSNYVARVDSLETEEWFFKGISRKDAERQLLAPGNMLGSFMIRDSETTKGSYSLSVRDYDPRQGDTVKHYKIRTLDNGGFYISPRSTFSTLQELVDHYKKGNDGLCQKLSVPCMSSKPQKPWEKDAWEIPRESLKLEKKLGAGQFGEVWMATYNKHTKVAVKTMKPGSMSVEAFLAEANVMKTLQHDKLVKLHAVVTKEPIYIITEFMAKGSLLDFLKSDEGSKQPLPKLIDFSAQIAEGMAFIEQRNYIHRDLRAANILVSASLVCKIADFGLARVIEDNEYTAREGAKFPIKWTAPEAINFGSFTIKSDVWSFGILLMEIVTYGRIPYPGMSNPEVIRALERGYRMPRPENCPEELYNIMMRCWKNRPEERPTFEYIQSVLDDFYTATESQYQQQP
In the case of `O=C1NC(=O)/C(=C/c2ccc3c(c2)OC(F)(F)O3)S1`, the residual activity is reported as 94%.
Work on `Oc1ccc(Nc2nc(-c3ccc(Cl)cc3)cs2)cc1` yielded a residual activity of 86%.
With `Oc1ccc(-c2nc(-c3ccc(F)cc3)c(-c3ccncc3)[nH]2)cc1` the residual activity was 45%.
`Cn1nc2c3c(cccc31)C(=O)c1ccccc1-2` was tested, and the residual activity was 92%.
`O=C1NC(=O)c2c1c1c3ccccc3[nH]c1c1[nH]c3cc(Br)ccc3c21` was tested, and the residual activity was 78%.
Work on `COc1cc2ncnc(Nc3ccc(O)c(Br)c3)c2cc1OC` yielded a residual activity of 7%.
For `N#C/C(=C(\N)Sc1ccc(N)cc1)c1ccccc1C(F)(F)F`, the residual activity was 108%.
`O=C1Nc2cc(Br)ccc2/C1=C1/Nc2ccccc2/C1=N\O` was tested, and the residual activity was 2%.
`O=C(O)c1ccc2c3c1cccc3c(=O)n1c3ccccc3nc21` gave a residual activity of 95%.
In the case of `Cc1ccc(S(=O)(=O)/C=C/C#N)cc1`, the residual activity is reported as 97%.
Compound `CNc1cc2c(Nc3cccc(Br)c3)ncnc2cn1` has a residual activity of 50%.
Compound `O=c1c2ccccc2[nH]c(=S)n1CCN1CCC(=C(c2ccc(F)cc2)c2ccc(F)cc2)CC1` has a residual activity of 101%.
Compound `Oc1c2ccccc2c2c3c(cccc13)N=N2` has a residual activity of 83%.
`Cc1cc2ncc(-c3ccccc3)nc2cc1C` showed a residual activity of 99%.
With `O=C1c2ccccc2-[n+]2ccc3c([nH]c4ccccc43)c21` the residual activity was 83%.
For `CC(C)n1cnc2/c(=N/c3cccc(Cl)c3)nc(NCCO)[nH]c21`, the residual activity was 13%.
`O=C1NC(=O)/C(=C\c2ccc3nccnc3c2)S1` gave a residual activity of 90%.
With `Nc1n[nH]c2nnc(-c3c(-c4ccccc4)nn4ccccc34)cc12` the residual activity was 40%.
For `Cn1cc(/C=C2\C(=O)Nc3ccc(S(N)(=O)=O)cc32)c2ccccc21`, the residual activity was 47%.
